Reference: PubChem BioAssay (NCATS)
Inconclusive results are not listed. Values without a mark were called inactive. Calls follow the shape of the dose curve; as a rule, active = well fitted curve in the direction sought with a large enough effect in the signal ratio (not every such curve was filed as active); inconclusive = small, poorly fitted or top-dose-only effect, or effect the other way, or a change in a side signal; inactive = no such curve, though single readings can be large or run the other way; the % refers to the signal ratio.

Target: Tyrosine-protein phosphatase non-receptor type substrate 1 (Homo sapiens) + Leukocyte surface antigen CD47 (Homo sapiens) (UniProt P78324+Q08722)
Test: CD47-SIRPalpha protein protein interaction - HTRF assay qHTS validation (AID 1347058); also: 0% is about no effect
Conditions: TR-FRET HTRF CD47-His / biotin-SIRPalpha binding, ratio 665/615; series mostly up to 38.3 µM; activity change, negative = inhibition: at the top concentration
Description: SIRPalpha is a myeloid cell expressed immunomodulatory receptor that binds the tumor expressed immune checkpoint CD47. Therapeutic disruption of this interaction leads to immune-mediated tumor rejection. This assay was used to quantitate CD47-SIRPalpha binding biochemically and evaluate chemical libraries for novel CD47-SIRPalpha inhibitors. To recapitulate the biological interaction of CD47 and SIRPalpha, we designed expression constructs to produce their recombinant, soluble, extracellular interaction domains. CD47 was produced with an N-terminal 6His tag. SIRPalpha was produced with an N-terminal Avi-Tag for site-specific biotin incorporation. The CD47-SIRPalpha interaction was measured by TR-FRET using affinity tag linked reagents (anti-6His-Eu donor and streptavidin-XL665 acceptor). SIRPalpha without biotin incorporation was used as a positive control inhibitor.
SEQUENCE No. (e.g., 1, 2, 3, etc.); […] (e.g., Cells, Incubation, Reagent, etc.); VALUE and DESCRIPTION.
1a. Reagent. 3 uL CD47-His (12.5 nM) and Anti-His Eu Donor reagent (0.7 nM) added to respective wells in Assay buffer; white/solid bottom high base, med bind 1536-well plates (Greiner 789075)
1b. Reagent. 2 uL Assay buffer negative control for background fluorescence
2. Reagent. 23 nL library compounds (7-pt, 1:4 intraplate titration series) or DMSO control transferred by Pin Tool
3. Centrifuge. Centrifuge plate for 30 s at 1000 RPM
4. Incubation.#Incubate reagents at room temperature for 30 min, protected from light
5. Reagent. 2 uL SIRPalpha-biotin (100 nM) in Assay buffer
6. Incubation.#Incubate reagents at room temperature for 30 min, protected from light
7. Reagent. 1 uL SAV-XL665 (85 nM) acceptor reagent added to respective wells
8. Centrifuge. Centrifuge plate for 30 s at 1000 RPM
9. Incubation. Incubate reagents at room temperature for 30 min, protected from light
10. Detector. Measure Top TR-FRET on EnVision (Eu/APC filter set); calculate ratio Ch1/Ch2
1. Assay buffer composition.#Phosphate buffered saline (PBS; 10 mM Phosphate, 137 mM NaCl, and 2.7 mM KCl; pH 7.4), 0.05% IGEPAL CA-630
2. 23nL of […] library compounds (7 plates) or DMSO vehicle control transferred to 9 Greiner white/solid bottom high base, TC plates in 7 interplate 1:5 titrations (see Yasgar, A. et al. 2008) with Pintool. Two of the 9 plates are DMSO-only in compound field at beginning and end of compound library-treated plates.
10. Detector settings#Mirror = LANCE/DELFIA Dual Enh; Ex. Filter = UV2[TRF] 320; Em. Filter = APC 665; 2nd Em. Filter = Europium 615; Measurement h = 6.5; Ex. light (%) = 100; Delay = […]; Window t = 100 us; No. Seq. windows = 1; Time between flashes = 2000us; No. of flashes = 100; No. of flashes for 2nd detector = 100; Calculation: "Ratio Ch1/Ch2"

Sequence of Tyrosine-protein phosphatase non-receptor type substrate 1 (Homo sapiens) + Leukocyte surface antigen CD47 (Homo sapiens) (P78324 whole entry, looked up): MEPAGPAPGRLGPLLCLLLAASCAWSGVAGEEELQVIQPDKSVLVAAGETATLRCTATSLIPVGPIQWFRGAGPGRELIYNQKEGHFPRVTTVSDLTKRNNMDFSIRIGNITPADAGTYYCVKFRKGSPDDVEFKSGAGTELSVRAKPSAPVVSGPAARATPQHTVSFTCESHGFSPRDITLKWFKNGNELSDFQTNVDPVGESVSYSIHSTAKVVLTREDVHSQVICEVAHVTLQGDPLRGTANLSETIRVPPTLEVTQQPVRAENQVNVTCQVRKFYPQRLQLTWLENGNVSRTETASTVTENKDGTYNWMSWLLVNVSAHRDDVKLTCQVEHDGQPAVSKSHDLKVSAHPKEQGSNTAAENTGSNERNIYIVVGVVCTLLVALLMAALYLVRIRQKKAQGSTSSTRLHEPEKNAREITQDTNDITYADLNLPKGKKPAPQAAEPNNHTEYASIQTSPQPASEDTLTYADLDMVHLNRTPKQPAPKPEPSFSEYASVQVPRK
Sequence of Tyrosine-protein phosphatase non-receptor type substrate 1 (Homo sapiens) + Leukocyte surface antigen CD47 (Homo sapiens) (Q08722 whole entry, looked up): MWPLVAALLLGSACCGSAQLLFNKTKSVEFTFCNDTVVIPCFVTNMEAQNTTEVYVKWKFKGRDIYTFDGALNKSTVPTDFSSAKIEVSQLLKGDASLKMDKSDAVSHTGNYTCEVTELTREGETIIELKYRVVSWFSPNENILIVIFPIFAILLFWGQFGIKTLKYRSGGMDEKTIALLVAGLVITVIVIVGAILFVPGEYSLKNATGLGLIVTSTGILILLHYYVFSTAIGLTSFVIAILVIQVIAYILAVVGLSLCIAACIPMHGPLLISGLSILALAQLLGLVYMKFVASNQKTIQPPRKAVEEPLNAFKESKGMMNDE

Compound	activity change, negative = inhibition [%]
O=c1[nH]oc2c1CCNC2	0.439
CN1C(=O)CCS(=O)(=O)C1c1ccc(Cl)cc1 (centres undefined)	1.43
O=C(CCCN1CCC2(CC1)C(=O)NCN2c1ccccc1)c1ccc(F)cc1	3.3
CCC1(c2ccc(N)cc2)CCC(=O)NC1=O (centres undefined)	-4.22
C=C(C)[C@H]1CN[C@H](C(=O)O)[C@H]1CC(=O)O	2.9
CC(C)(C)NCC(O)c1ccccc1Cl (centres undefined)	0.102
CC(NC(C)(C)C)C(=O)c1cccc(Cl)c1 (centres undefined)	8.26
NCCc1ccc(O)cc1	-5.74
CCCCCN(C)CCC(O)(P(=O)(O)O)P(=O)(O)O	-10
Cc1ncsc1CCCl	-7.72
CC(C)c1cccc(C(C)C)c1O	0.135
CC(C)N(CCC(C(N)=O)(c1ccccc1)c1ccccn1)C(C)C (centres undefined)	-1.35
COc1ccc2c(c1OC)C(=O)O[C@H]2[C@@H]1c2cc3c(cc2CCN1C)OCO3	0.337
O=P1(N(CCCl)CCCl)NCCCO1 (centres undefined)	3.1
